The term AC50 denotes the midpoint of the concentration-response curve, whichever way the signal moves.

The results in this text go back to PubChem BioAssay (EPA / NIEHS).

The source made the active and inactive calls. The calls were made as follows: active = hit-call score of the fitted dose curve at least 0.9, where 1 is the maximum; inactive = score below 0.9.

The target of assay [1] is Transcription factor E2F1 (Homo sapiens) (UniProt Q01094). As to the kind of experiment: ATG_E2F_CIS: Attagene CIS-FACTORIAL HepG2 Assay for human E2F Transcription Factor 1 (AID 2282935). The note with it: HepG2 Attagene cis-reporter, E2F reporter RNA transcripts; actives raise or lower the signal. An outline of the steps: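 Gain or loss of reporter transcript, fitted against DMSO, reflects E2F1-driven transcription. Transiently transfected HepG2 dosed 24 h before RNA isolation. Quantified by fluorescent RT-PCR products separated by capillary electrophoresis.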

The nature of assay [2]: ATG_E_Box_CIS: Attagene CIS-FACTORIAL HepG2 Assay for human Enhancer Box (E-box) (AID 2282936). The note with it: HepG2 E-box cis-reporter transcription, actives raise or lower the signal. An outline of the steps: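 E-box-driven reporter transcripts measured in transiently transfected HepG2 after 24 h exposure: RNA reverse-transcribed, PCR-amplified, fluorescently labelled, digested and resolved by capillary electrophoresis. Gain or loss relative to DMSO.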

Assay [3] in a line: ATG_M_61_CIS: Attagene CIS-FACTORIAL HepG2 Assay for M61 Transcription Factor (Internal Marker) (AID 2282937). The note with it: HepG2 Attagene CIS-FACTORIAL M61 internal marker reporter; actives raise or lower the signal. An outline of the steps: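 Fluorescence from labelled cDNA fragments, separated by capillary electrophoresis, quantifies reporter induction. HepG2 cells bearing transiently transfected cis-promoter MRTUs were incubated with test chemical for 24 h; DMSO defined baseline for gain/loss fitting.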

Assay [4] can be described thus: ATG_EGR_CIS: Attagene CIS-FACTORIAL HepG2 Assay for human Early Growth Response 1 (EGR1) (AID 2282938). The note with it: HepG2 Attagene CIS-FACTORIAL EGR reporter mRNA; actives raise or lower the signal. An outline of the steps:
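Cell-based multiplex transcription assay: HepG2 carrying transfected cis-element reporter units, 24 h chemical treatment. Fluorescence from capillary electrophoresis of RT-PCR products gives mRNA levels; fitting is bidirectional relative to DMSO.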

A short description of assay [5]: ATG_M_19_CIS: Attagene CIS-FACTORIAL HepG2 Assay for M19 Transcription Factor (Internal Marker) (AID 2282939). The note with it: HepG2 Attagene CIS-FACTORIAL M19 internal marker reporter; actives raise or lower the signal. An outline of the steps: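 HepG2 cells transiently transfected with cis-regulated multiplexed reporter units, dosed 24 h. Reporter mRNA quantified by RT-PCR and capillary electrophoresis; internal background marker fitted bidirectionally versus DMSO.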

A short description of assay [6]: ATG_ERE_CIS: Attagene CIS-FACTORIAL HepG2 Assay for Estrogen Response Element (ERE) (AID 2282940). The note with it: HepG2 ERE cis-reporter, Attagene RNA transcript; actives raise or lower the signal. The gist of the method:
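HepG2 cells transiently transfected with multiplexed cis-element reporter units, measuring endogenous transcription factor activity; ERE reporter mRNA quantified after 24 h exposure by RT-PCR, fluorescent labelling, HpaI digestion and capillary electrophoresis. Bidirectional change versus DMSO.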

Assay [7] in a line: ATG_Ets_CIS: Attagene CIS-FACTORIAL HepG2 Assay for human Erythroblast Transformation Specific (ETS) (AID 2282941). The note with it: HepG2 ETS cis-reporter transcription, actives raise or lower the signal. The gist of the method:
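Bidirectional fit versus DMSO of reporter mRNA signal, detected by RT-PCR and capillary electrophoresis in HepG2 cells transiently transfected with cis-element reporters and dosed 24 h.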

Assay [8] addresses Hepatocyte nuclear factor 3-beta (Homo sapiens) (UniProt Q9Y261). Nature of the assay: ATG_FoxA2_CIS: Attagene CIS-FACTORIAL HepG2 Assay for human Forkhead box A2 (FOXA2) (AID 2282942). The note with it: HepG2 cis-reporter transcription factor activity, 24 h; actives raise or lower the signal. An outline of the steps: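 In transiently transfected human HepG2 cells, promoter-driven reporter mRNA levels after 24 h chemical exposure are determined via RT-PCR with capillary electrophoresis. DMSO serves as baseline for bidirectional fitting.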

A short description of assay [9]: ATG_FoxO_CIS: Attagene CIS-FACTORIAL HepG2 Assay for human Forkhead box O (FoxO) (AID 2282943). The note with it: HepG2 Attagene cis-reporter, FoxO element, mRNA; actives raise or lower the signal. The gist of the method: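 Endogenous transcription factor activity read from multiplexed cis-promoter reporter transcripts in transiently transfected HepG2, 24 h after dosing. Reporter RNA measured via RT-PCR plus capillary electrophoresis of FAM-labeled products; gain or loss relative to DMSO.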

A short description of assay [10]: ATG_GATA_CIS: Attagene CIS-FACTORIAL HepG2 Assay for human GATA Binding Protein (AID 2282944). The note with it: HepG2 GATA cis-element reporter, Attagene multiplex mRNA; actives raise or lower the signal. An outline of the steps: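 HepG2 cells transiently transfected with multiplexed cis-element reporter units measure endogenous GATA activity; after 24 h compound exposure, reporter mRNA quantified by RT-PCR and capillary electrophoresis. Changes fitted in both directions vs DMSO.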

Assay [11] in a line: ATG_GLI_CIS: Attagene CIS-FACTORIAL HepG2 Assay for human Zinc Finger Protein GLI1 (AID 2282945). The note with it: HepG2, Attagene cis-factorial reporter mRNA, GLI element; actives raise or lower the signal. The gist of the method:
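Bidirectional curve fits relative to DMSO, using reporter mRNA levels from RT-PCR plus capillary electrophoresis. Cells were HepG2 transiently carrying cis-regulated reporter constructs, harvested 24 h after dosing.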

Assay [12] can be described thus: ATG_GRE_CIS: Attagene CIS-FACTORIAL HepG2 Assay for human Glucocorticoid Response Elements (GRE) (AID 2282947). The note with it: HepG2 GRE cis-reporter, Attagene multiplex mRNA; actives raise or lower the signal. The gist of the method: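 Reporter transcripts read by RT-PCR with capillary electrophoresis fluorescence after a 24 h chemical exposure of HepG2 cells transiently transfected with multiple cis-element reporter units. Gain or loss fitted against DMSO.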

The nature of assay [13]: ATG_ISRE_CIS: Attagene CIS-FACTORIAL HepG2 Assay for human Interferon Regulatory Factor 1 (IRF1) binding to an Interferon-Stimulated Response Element (ISRE) (AID 2282948). The note with it: HepG2 ISRE cis-reporter (Attagene), mRNA transcription readout; actives raise or lower the signal. The gist of the method: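 Uses HepG2 liver cells transfected with cis-regulated reporters and measures mRNA 24 h post-dosing through RT-PCR, primer-extension labelling and capillary electrophoresis, with DMSO as negative control.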

Assay [14] in a line: ATG_M_32_CIS: Attagene CIS-FACTORIAL HepG2 Assay for M32 Transcription Factor (Internal Marker) (AID 2282949).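 Also: background control marker of the multiplexed CIS panel rather than a real target.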 The note with it: HepG2 Attagene cis-factorial M32 reporter, mRNA; actives raise or lower the signal. An outline of the steps: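 HepG2 transfectants (cis-regulated reporter transcription units) dosed 24 h. Reporter mRNA by RT-PCR plus CE, analysed as gain or loss relative to DMSO.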

The nature of assay [15]: ATG_M_06_CIS: Attagene CIS-FACTORIAL HepG2 Assay for M06 Transcription Factor (Internal Marker) (AID 2282950). The note with it: HepG2 Attagene CIS-FACTORIAL M06 internal marker reporter; actives raise or lower the signal. An outline of the steps:
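Internal background marker within multiplexed cis-reporter HepG2 system. Cells transiently transfected, dosed 24 h; reporter mRNA measured by RT-PCR, HpaI digestion and capillary electrophoresis. Bidirectional fit relative to DMSO.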

Assay [16] addresses Hypoxia-inducible factor 1-alpha (Homo sapiens) (UniProt Q16665). As to the kind of experiment: ATG_HIF1a_CIS: Attagene CIS-FACTORIAL HepG2 Assay for human Hypoxia Inducible Factor 1 (HIF1A) (AID 2282951). The note with it: HepG2 Attagene cis-factorial HIF1a reporter transcription; actives raise or lower the signal. An outline of the steps: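 In this multiplexed cell assay, HepG2 cells bearing transfected cis reporters are dosed for 24 h and reporter mRNA is read by RT-PCR plus capillary electrophoresis; signal increases and decreases are both scored against DMSO.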

Assay [17] concerns the target Hepatocyte nuclear factor 6 (Homo sapiens) (UniProt Q9UBC0). Nature of the assay: ATG_HNF6_CIS: Attagene CIS-FACTORIAL HepG2 Assay for human Hepatocyte Nuclear Factor 6 (HNF6) (AID 2282952). The note with it: HepG2 Attagene cis-factorial HNF6 reporter transcription; actives raise or lower the signal. An outline of the steps: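 Endogenous factor activity read in transiently transfected HepG2 via promoter-regulated reporter transcripts. RNA harvested 24 h post-dosing, reverse-transcribed, PCR-amplified, FAM-labelled, HpaI-digested and resolved by capillary electrophoresis; fitted in both directions against DMSO.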

Assay [18] can be described thus: ATG_MRE_CIS: Attagene CIS-FACTORIAL HepG2 Assay for human Metal Responsive Element (MRE) (AID 2282954). The note with it: HepG2 MRE cis-reporter transcription, Attagene multiplex; actives raise or lower the signal. The gist of the method:
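Endogenous MRE-dependent transcription read as reporter mRNA in transiently transfected human HepG2 cells at 24 h. RNA reverse-transcribed, PCR-amplified, labelled and resolved by capillary electrophoresis; gain or loss relative to DMSO.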

The target of assay [19] is Heat shock factor protein 1 (Homo sapiens) (UniProt Q00613). As to the kind of experiment: ATG_HSE_CIS: Attagene CIS-FACTORIAL HepG2 Assay for human Heat Shock Transcription Factor 1 (HSE) (AID 2282953). The note with it: HepG2 HSE cis-reporter, Attagene RNA transcription; actives raise or lower the signal. An outline of the steps: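 HepG2 cells transfected with cis-promoter reporter units sensing endogenous transcription factor activity; reporter mRNA quantified 24 h post-dose by RT-PCR and capillary electrophoresis of 6-FAM-labelled products. Bidirectional fitting against DMSO.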

Assay [20] deals with Bile acid receptor (Homo sapiens) (UniProt Q96RI1). As to the kind of experiment: ATG_IR1_CIS: Attagene CIS-FACTORIAL HepG2 Assay for human Nuclear Receptor Subfamily 1 Group H Member 4 (NR1H4), IR1 submotif (AID 2282946). The note with it: IR1 reporter transcription, actives raise or lower the signal. An outline of the steps:
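HepG2 cells transiently transfected with multiplexed cis-element reporter units read endogenous transcription factor activity. After 24 h compound exposure, reporter mRNA was quantified by RT-PCR, fluorescent labelling, HpaI digestion and capillary electrophoresis; bidirectional fitting versus DMSO baseline.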

Chain of Hepatocyte nuclear factor 3-beta (Homo sapiens) (Q9Y261 whole entry, looked up): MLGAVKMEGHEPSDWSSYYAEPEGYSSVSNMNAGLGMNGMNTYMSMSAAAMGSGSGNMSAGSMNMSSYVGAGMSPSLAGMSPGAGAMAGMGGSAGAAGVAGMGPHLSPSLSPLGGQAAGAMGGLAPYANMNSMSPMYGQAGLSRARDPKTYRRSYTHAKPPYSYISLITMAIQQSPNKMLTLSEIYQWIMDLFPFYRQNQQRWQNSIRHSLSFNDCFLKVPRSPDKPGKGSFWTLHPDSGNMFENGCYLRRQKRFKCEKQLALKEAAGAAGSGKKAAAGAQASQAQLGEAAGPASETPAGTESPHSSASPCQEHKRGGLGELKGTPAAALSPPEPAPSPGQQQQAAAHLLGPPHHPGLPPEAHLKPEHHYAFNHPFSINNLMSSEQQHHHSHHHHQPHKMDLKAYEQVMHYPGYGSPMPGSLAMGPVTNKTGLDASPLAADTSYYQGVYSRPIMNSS
Chain of Transcription factor E2F1 (Homo sapiens) (Q01094 whole entry, looked up): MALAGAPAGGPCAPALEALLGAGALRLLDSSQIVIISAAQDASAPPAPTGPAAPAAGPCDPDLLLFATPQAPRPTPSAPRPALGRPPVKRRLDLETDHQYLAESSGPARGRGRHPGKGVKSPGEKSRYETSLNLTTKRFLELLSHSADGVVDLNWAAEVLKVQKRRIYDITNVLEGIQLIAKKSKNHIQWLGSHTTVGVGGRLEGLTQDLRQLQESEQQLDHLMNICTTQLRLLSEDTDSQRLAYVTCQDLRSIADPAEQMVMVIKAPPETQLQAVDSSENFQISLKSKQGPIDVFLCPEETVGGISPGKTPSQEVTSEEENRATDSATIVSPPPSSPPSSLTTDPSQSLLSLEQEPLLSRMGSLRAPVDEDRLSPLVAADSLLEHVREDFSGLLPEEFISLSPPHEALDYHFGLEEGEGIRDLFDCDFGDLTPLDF
Chain of Hepatocyte nuclear factor 6 (Homo sapiens) (Q9UBC0 whole entry, looked up): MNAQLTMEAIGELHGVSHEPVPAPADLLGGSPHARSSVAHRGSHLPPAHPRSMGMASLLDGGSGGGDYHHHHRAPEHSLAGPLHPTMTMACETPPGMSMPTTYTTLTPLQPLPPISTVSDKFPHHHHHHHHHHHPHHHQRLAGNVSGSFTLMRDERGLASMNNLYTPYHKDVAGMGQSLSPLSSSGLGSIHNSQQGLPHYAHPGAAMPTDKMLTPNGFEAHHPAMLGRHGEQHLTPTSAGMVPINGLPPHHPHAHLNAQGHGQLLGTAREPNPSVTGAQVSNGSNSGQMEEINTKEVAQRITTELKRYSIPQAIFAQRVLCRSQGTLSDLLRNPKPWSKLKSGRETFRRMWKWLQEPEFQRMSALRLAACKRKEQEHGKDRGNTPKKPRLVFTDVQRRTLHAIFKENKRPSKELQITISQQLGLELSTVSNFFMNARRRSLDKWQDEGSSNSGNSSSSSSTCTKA
Chain of Bile acid receptor (Homo sapiens) (Q96RI1 whole entry, looked up): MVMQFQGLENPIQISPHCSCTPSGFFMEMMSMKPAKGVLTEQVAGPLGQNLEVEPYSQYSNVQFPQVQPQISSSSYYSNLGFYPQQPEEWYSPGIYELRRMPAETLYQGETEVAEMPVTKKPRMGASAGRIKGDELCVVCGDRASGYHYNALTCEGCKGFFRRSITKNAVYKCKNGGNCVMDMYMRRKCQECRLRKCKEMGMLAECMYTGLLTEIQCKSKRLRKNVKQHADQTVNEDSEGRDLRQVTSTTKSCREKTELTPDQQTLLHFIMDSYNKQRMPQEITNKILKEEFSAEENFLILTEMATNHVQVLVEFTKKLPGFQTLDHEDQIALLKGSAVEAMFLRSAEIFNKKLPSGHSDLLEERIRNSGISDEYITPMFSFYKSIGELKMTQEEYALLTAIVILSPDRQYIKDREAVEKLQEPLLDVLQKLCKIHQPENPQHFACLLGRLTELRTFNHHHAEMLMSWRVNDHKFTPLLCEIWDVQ
Chain of Hypoxia-inducible factor 1-alpha (Homo sapiens) (Q16665 whole entry, looked up): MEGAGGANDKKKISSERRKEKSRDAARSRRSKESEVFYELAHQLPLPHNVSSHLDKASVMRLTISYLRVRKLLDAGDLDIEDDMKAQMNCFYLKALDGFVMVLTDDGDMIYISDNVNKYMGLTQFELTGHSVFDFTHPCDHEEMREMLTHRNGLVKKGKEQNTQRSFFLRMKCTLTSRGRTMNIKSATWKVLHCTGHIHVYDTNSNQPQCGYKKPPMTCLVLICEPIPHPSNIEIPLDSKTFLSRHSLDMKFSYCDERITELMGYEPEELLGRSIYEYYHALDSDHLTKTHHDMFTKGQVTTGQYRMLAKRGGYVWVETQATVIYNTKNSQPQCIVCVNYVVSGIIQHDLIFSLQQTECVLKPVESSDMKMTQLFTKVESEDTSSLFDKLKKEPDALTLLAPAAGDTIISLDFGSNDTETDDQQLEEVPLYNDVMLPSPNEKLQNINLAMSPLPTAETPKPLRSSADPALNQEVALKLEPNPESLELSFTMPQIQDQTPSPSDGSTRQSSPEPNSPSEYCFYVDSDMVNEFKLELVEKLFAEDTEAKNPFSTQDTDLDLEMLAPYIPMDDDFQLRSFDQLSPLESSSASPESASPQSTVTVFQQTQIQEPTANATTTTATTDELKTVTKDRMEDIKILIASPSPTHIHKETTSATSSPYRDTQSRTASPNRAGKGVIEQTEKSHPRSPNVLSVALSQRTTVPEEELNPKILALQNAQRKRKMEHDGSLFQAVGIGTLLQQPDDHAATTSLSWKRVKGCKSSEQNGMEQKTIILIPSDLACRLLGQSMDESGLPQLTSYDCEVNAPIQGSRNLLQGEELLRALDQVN
Chain of Heat shock factor protein 1 (Homo sapiens) (Q00613 whole entry, looked up): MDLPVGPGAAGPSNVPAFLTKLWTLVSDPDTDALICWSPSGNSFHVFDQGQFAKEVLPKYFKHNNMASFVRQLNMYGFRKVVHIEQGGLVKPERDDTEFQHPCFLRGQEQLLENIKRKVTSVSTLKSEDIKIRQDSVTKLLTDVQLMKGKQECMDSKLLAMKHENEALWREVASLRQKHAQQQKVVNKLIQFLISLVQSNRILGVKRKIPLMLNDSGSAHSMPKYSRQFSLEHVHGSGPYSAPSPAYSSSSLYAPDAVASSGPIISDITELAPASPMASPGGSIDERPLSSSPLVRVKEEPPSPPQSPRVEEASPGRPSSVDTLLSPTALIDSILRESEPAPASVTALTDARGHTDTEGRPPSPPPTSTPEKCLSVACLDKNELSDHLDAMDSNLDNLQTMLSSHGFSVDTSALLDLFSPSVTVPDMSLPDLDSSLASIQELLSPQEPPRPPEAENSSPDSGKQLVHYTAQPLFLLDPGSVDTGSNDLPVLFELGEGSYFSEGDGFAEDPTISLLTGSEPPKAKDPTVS

Regarding `Nc1ccc(Cl)cc1`, the call in assay [1], in assay [2], in assay [3], in [4], in assay [5] and in [6] was inactive. The outcome in assay [7], in assay [8], in assay [9], in assay [10], in assay [11] and in assay [12] was inactive. Further, the call in assay [13], in [14], in [15], in assay [16], in assay [17] and in assay [18] was inactive.

As to `CCCN(CCC)c1c([N+](=O)[O-])cc(C(C)C)cc1[N+](=O)[O-]`, the result in assay [1], in assay [2], in assay [3], in assay [4], in [5] and in [6] was inactive. Besides, the compound was called inactive in assay [7], in assay [8], in assay [9], in assay [10], in assay [11] and in [13]. Besides, the outcome in assay [14], in assay [15], in [16], in assay [17] and in [18] was inactive.

`Nc1cc2c3c(c1)C(c1ccccc1)=N[C@@H](NC(=O)c1cccnc1)C(=O)N3CC2`: the compound was called inactive in [1], in assay [2], in assay [3], in assay [4], in assay [5] and in assay [6]. For the same compound, the outcome in assay [7], in assay [8], in assay [9], in [10], in assay [11] and in assay [12] was inactive. Besides, the result in [13], in [14], in [15], in assay [16], in assay [17] and in assay [19] was inactive. In assay [18], the AC50 was 71.5 µM (active).

`CC(C)CBr`: the compound was called inactive in assay [1], in assay [2], in [3], in assay [4], in [5] and in [6]. The compound was classed as inactive in assay [7], in assay [8], in assay [9], in assay [10], in assay [11] and in [20]. The outcome in assay [12], in assay [13], in assay [15], in [16], in assay [17] and in [18] was inactive.

On to `CCOC(=O)c1ccccc1C(=O)OCC`, for which the call in assay [1], in assay [2], in [3], in assay [4], in assay [5] and in assay [6] was inactive. Besides, the compound was classed as inactive in [7], in assay [8], in assay [9], in assay [10], in assay [11] and in assay [12]. For the same compound, the result in assay [13], in assay [14], in assay [15], in assay [16], in assay [17] and in assay [19] was inactive. For the same compound, in assay [18], the result was inactive.

Regarding `CCCCN(CC)C(=O)SCCC`, the result in assay [1], in assay [2], in assay [3], in assay [4], in assay [5] and in assay [6] was inactive. Besides, the compound was classed as inactive in [7], in [8], in [9], in [10], in assay [11] and in assay [20]. Further, the outcome in [12], in assay [13], in assay [15], in [16], in assay [17] and in [18] was inactive.

Turning to `ClC(Cl)=C(c1ccc(Cl)cc1)c1ccccc1Cl`, the result in assay [1], in assay [3], in [4], in assay [5], in assay [8] and in assay [10] was inactive. Moreover, the result in assay [11], in [13], in [15], in assay [16] and in [17] was inactive. The AC50 in [2] was 63.6 µM (active); in assay [6], 4.18 µM (active); in assay [7] it was 174 µM (active); in assay [9], 160 µM (active); in assay [20], 43.7 µM (active); in [12], 124 µM (active). The AC50 in assay [18] was 100 µM (active).
